Assay results from the supplement of paper PMC6089552.
Among all 3,200 compounds or so, about 300 (9.4%) showed activity. The full list was thinned out, with actives kept by preference.

Test system: A673/TR/shEF
Assay: cell viability (LOESS-normalised, relative to median of negative controls) (log2 ratio); higher = more viable cells (less compound effect), active = hit call of the paper (over 3 MAD below the median)
Settings: treatment time: 72 h
In short: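 For three days, A673/TR/shEF Ewing sarcoma cells in 384-well plates (1,500 per well) were treated with library compounds at two or more concentrations or with DMSO controls, after doxycycline had been added or withheld 24 h beforehand to induce EWS-FLI1 shRNA knockdown. Viability was read by CellTiter-Glo luminescence on an Envision reader. The data were LOESS-corrected per plate, divided by the median of negative controls and log2-transformed.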

[1] = 0.25 µM, library screen: screen1, EWS-FLI1 expression: high (no doxycycline)
[2] = 0.25 µM, library screen: screen1, EWS-FLI1 expression: low (doxycycline-induced shRNA knockdown)
[3] = 2.5 µM, library screen: screen1, EWS-FLI1 expression: high (no doxycycline)
[4] = 2.5 µM, library screen: screen1, EWS-FLI1 expression: low (doxycycline-induced shRNA knockdown)
[5] = 0.103 µM, library screen: screen3, EWS-FLI1 expression: high (no doxycycline)
[6] = 0.103 µM, library screen: screen3, EWS-FLI1 expression: low (doxycycline-induced shRNA knockdown)
[7] = 0.308 µM, library screen: screen3, EWS-FLI1 expression: high (no doxycycline)
[8] = 0.308 µM, library screen: screen3, EWS-FLI1 expression: low (doxycycline-induced shRNA knockdown)
[9] = 0.926 µM, library screen: screen3, EWS-FLI1 expression: high (no doxycycline)
[10] = 0.926 µM, library screen: screen3, EWS-FLI1 expression: low (doxycycline-induced shRNA knockdown)
[11] = 2.8 µM, library screen: screen3, EWS-FLI1 expression: high (no doxycycline)
[12] = 2.8 µM, library screen: screen3, EWS-FLI1 expression: low (doxycycline-induced shRNA knockdown)
[13] = 8.3 µM, library screen: screen3, EWS-FLI1 expression: high (no doxycycline)
[14] = 8.3 µM, library screen: screen3, EWS-FLI1 expression: low (doxycycline-induced shRNA knockdown)
[15] = 25 µM, library screen: screen3, EWS-FLI1 expression: high (no doxycycline)
[16] = 25 µM, library screen: screen3, EWS-FLI1 expression: low (doxycycline-induced shRNA knockdown)
[17] = 0.25 µM, library screen: screen2, EWS-FLI1 expression: high (no doxycycline)
[18] = 0.25 µM, library screen: screen2, EWS-FLI1 expression: low (doxycycline-induced shRNA knockdown)
[19] = 2.5 µM, library screen: screen2, EWS-FLI1 expression: high (no doxycycline)
[20] = 2.5 µM, library screen: screen2, EWS-FLI1 expression: low (doxycycline-induced shRNA knockdown)
[21] = 0.025 µM, library screen: screen1, EWS-FLI1 expression: high (no doxycycline)
[22] = 0.025 µM, library screen: screen1, EWS-FLI1 expression: low (doxycycline-induced shRNA knockdown)
[23] = 25 µM, library screen: screen1, EWS-FLI1 expression: high (no doxycycline)
[24] = 25 µM, library screen: screen1, EWS-FLI1 expression: low (doxycycline-induced shRNA knockdown)

Measured: cell viability (log2)

O=C1O[C@H]([C@@H](O)CO)C([O-])=C1[O-].[Ca+2]
inactive: [1] 0.0808 | [2] 0.0736 | [3] 0.131 | [4] 0.127

CC1=C(C(=O)Nc2ccccc2Cl)C(c2ccccc2Cl)NC(=S)N1 (centres undefined)
inactive: [1] 0.0969 | [2] 0.0233 | [3] 0.106 | [4] 0.0823

CCc1c(C)c(C#N)c2nc3ccccc3n2c1-n1ccnc1C
inactive: [1] 0.109 | [2] 0.0379 | [3] 0.104 | [4] 0.136

CC(=O)Oc1ccc2c(c1)CC[C@@H]1[C@@H]2CC[C@]2(C)[C@@H](O)CC[C@@H]12
inactive: [1] 0.103 | [2] -0.00729 | [3] 0.0771 | [4] 0.0723

COc1c(O)cc(O)c2c(=O)c(-c3ccc(O)cc3)coc12
inactive: [1] 0.0728 | [2] 0.0747 | [3] 0.145 | [4] 0.165

COc1c/c(=C2\C=c3ccccc3=N2)[nH]/c1=C\c1[nH]c(C)cc1C
inactive: [5] -0.00852 | [6] -0.0389
active: [7] -0.218 | [8] -0.107 | [9] -0.709 | [10] -0.236 | [11] -2.64 | [12] -1.14 | [13] -3.15 | [14] -1.55 | [15] -4.31 | [16] -2.5

COc1nc(N/N=C/c2ccccc2F)nc(N2CCCCC2)n1
inactive: [1] 0.0265 | [2] 0.00454 | [3] 0.104 | [4] -0.0151

NC(Cc1ccc(F)cc1)C(=O)O (centres undefined)
inactive: 0.025 µM, library screen: screen2, EWS-FLI1 expression: high (no doxycycline) 0.118 | 0.025 µM, library screen: screen2, EWS-FLI1 expression: low (doxycycline-induced shRNA knockdown) 0.0851 | [1] 0.119 | [2] 0.172 | [17] 0.158 | [18] 0.0689 | [3] 0.144 | [4] 0.0179 | [19] 0.2 | [20] 0.0773 | 25 µM, library screen: screen2, EWS-FLI1 expression: high (no doxycycline) 0.0209 | 25 µM, library screen: screen2, EWS-FLI1 expression: low (doxycycline-induced shRNA knockdown) 0.0999

CSCCC(NC=O)C(=O)NC(C)C(=O)O (centres undefined)
inactive: [1] 0.11 | [2] 0.0779 | [3] 0.177 | [4] 0.154

O=C1c2c(O)ccc(O)c2C(=O)c2c(NCCNCCO)ccc(NCCNCCO)c21
active: [5] -0.962 | [6] -0.246 | [1] -1.93 | [2] -0.576 | [17] -2.25 | [18] -0.221 | [7] -1.25 | [8] -0.351 | [9] -1.51 | [10] -0.325 | [3] -4.22 | [4] -3.67 | [19] -2.87 | [20] -0.985 | [11] -2.02 | [12] -0.758 | [13] -3.96 | [14] -3.09 | [15] -4.26 | [16] -4.25

O=C1c2cccc(O)c2C(=O)c2c(O)cccc21
inactive: [1] 0.127 | [2] 0.109 | [3] 0.149 | [4] 0.271

O=C1c2ccc(O)c(O)c2C(=O)c2c(O)ccc(O)c21
inactive: [1] 0.0226 | [2] 0.0878 | [3] 0.117 | [4] -0.00838

NC(N)=NCCC[C@H](N[C@H](CCC(=O)O)C(=O)O)C(=O)O
inactive: [1] 0.0848 | [2] 0.0238 | [3] 0.123 | [4] 0.0291

O=P(O)(O)C(O)c1ccc2ccccc2c1 (centres undefined)
inactive: [21] 0.0997 | [22] 0.0649 | [1] 0.143 | [2] -0.0248 | [3] 0.0554 | [4] 0.0311 | [23] 0.0292 | [24] 0.0551

C/C(=C\C(=O)Nc1ccccc1C(=O)O)c1ccc2ccccc2c1
inactive: [5] 0.0459 | [6] 0.0279 | [7] -0.00745 | [8] -0.00325 | [9] -0.0219 | [10] 0.0436 | [11] 0.00499 | [12] -1.3e-05 | [13] -0.0171 | [14] 0.0177 | [15] 0.0665 | [16] 0.0416

C=CC(=O)c1ccc2ccccc2c1
0.279: [21]
inactive: [22] 0.0903 | [2] 0.00371 | [4] 0.198 | [24] -0.0301
active: [3] -0.264 | [23] -0.287
0.286: [1]

NC(=O)c1cc[n+](CC2=C(C(=O)O)N3C(=O)[C@@H](NC(=O)C(c4ccccc4)S(=O)(=O)O)[C@H]3SC2)cc1 (some centres undefined)
inactive: [1] -0.0396 | [2] 0.081 | [3] -0.00797 | [4] 0.0119

CN1CCN(c2nc3ccccn3c(=O)c2/C=C2\SC(=S)N(C)C2=O)CC1
inactive: [1] 0.017 | [2] -0.00298 | [3] 0.0372 | [4] -0.00837

COc1ccc(-c2cc(=O)c3c(O)cc(O[C@@H]4O[C@H](CO[C@@H]5O[C@@H](C)[C@H](O)[C@@H](O)[C@H]5O)[C@@H](O)[C@H](O)[C@H]4O)cc3o2)cc1
inactive: [1] 0.0703 | [2] 0.0696 | [3] 0.0879 | [4] 0.0994

COc1ccc(-c2cc(=O)c3c(O)c(OC)c(OC4OC(COC5OC(C)C(O)C(O)C5O)C(O)C(O)C4O)cc3o2)cc1 (centres undefined)
inactive: [1] 0.0877 | [2] 0.0838 | [3] 0.171 | [4] 0.116

COc1ccc(-c2cc(=O)c3c(O)cc(O[C@@H]4O[C@H](CO[C@@H]5O[C@@H](C)[C@H](O)[C@@H](O)[C@H]5O)[C@@H](O)[C@H](O)[C@H]4O)cc3o2)cc1O
inactive: [2] 0.0382 | [4] 0.0709
active: [1] -0.0892 | [3] -0.0968

COc1cc(O)c2c(=O)cc(-c3ccc(OC)c(O)c3)oc2c1
inactive: [1] 0.0474 | [2] 0.00819 | [3] 0.132 | [4] 0.0369

COc1ccc(-c2cc(=O)c3c(O)cc(O)cc3o2)cc1O
inactive: [1] -0.0193 | [2] -0.536 | [3] -0.0793 | [4] 0.0681

COc1ccc(-c2cc(=O)c3c(O)c(OC)c(OC)cc3o2)cc1O
active: [3] -0.654
inactive: [1] -0.076 | [2] -0.0378 | [4] -0.145
